Experimental findings from PubChem BioAssay (NCI) are described below.

Some test systems named below: T-47D breast; BT-549 breast; MDA-MB-435 melanoma; SW-620 colon; MCF7 breast; HCT-116 colon; HCC-2998 colon; KM12 colon.
Test in all cases: NCI-60 one-dose screen, 48 h (100 = growth as untreated, 0 = no growth, -100 = all killed)
Settings in all cases: 10 µM unless noted

Structures are written as SMILES. About 83,000 compounds went through this panel and 20% of them were active in at least one assay; those are over-represented in the sample as a whole.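 A percent growth of 40 corresponds to 60% growth inhibition; 0 means no net growth; -100 means all cells died. Active threshold: below 10.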 A number with no mark means an inactive call. Activity calls are given as the source filed them.

As for `CCN(CC)CCCCCNc1cc(OC(=O)c2ccc(Cl)cc2)cc2cccnc12`, the growth was 56% in the assay with T-47D breast; 98% in the assay on BT-549 breast; 120% in the assay on MDA-MB-435 melanoma; 105% with SW-620 colon; 86.5% in the assay on MCF7 breast; 83.6% in the assay with HCT-116 colon. The values for the growth in the assay with HCC-2998 colon and in the assay on KM12 colon were 84.9% and 111%, respectively.
Regarding `COc1cc(C2c3cc(OC(C)=O)c(OC)cc3CC3C(=O)OCC32)ccc1OC(C)=O` (stereo not drawn), the growth in the assay on T-47D breast is 103%; in the assay with BT-549 breast, 99.6%; with MDA-MB-435 melanoma it was 118%; in the assay on SW-620 colon it was 101%; in the assay with MCF7 breast, 101%; with HCT-116 colon, 98.2%. Moreover, the values for the growth with HCC-2998 colon and in the assay on KM12 colon were 104% and 117%, respectively.
Turning to `CCN(CC)S(=O)(=O)c1ccc(S(=O)(=O)N2CCC[C@@H](C(=O)N3CCN(c4nc(C(C)C)no4)CC3)C2)cc1`, the growth was 43.1% in the assay with T-47D breast; 62.9% in the assay on BT-549 breast; 55.7% in the assay on MDA-MB-435 melanoma; 79.5% in the assay with SW-620 colon; 50.7% in the assay with MCF7 breast; 51.8% in the assay on HCT-116 colon. Besides, the growth was 78.7% with HCC-2998 colon and 77.4% in the assay on KM12 colon.
As to `Clc1ccc2c(c1)C(c1c[nH]c3ccccc13)(c1c[nH]c3ccccc13)CCO2`, the growth is -3.57% (active) in the assay on T-47D breast; 77.2% in the assay on BT-549 breast; 94.9% in the assay with MDA-MB-435 melanoma; 87.4% in the assay on SW-620 colon; 103% with MCF7 breast; 56.5% in the assay with HCT-116 colon. In addition, the growth with HCC-2998 colon is 112%; in the assay on KM12 colon, 78.2%.
As for `CCCCCCCCCCCCCCCCOCCCOP(=O)(O)C1CCCN(O)C1=O` (stereo not drawn), the growth with T-47D breast was 43.2%; in the assay with BT-549 breast, 32.2%; in the assay on MDA-MB-435 melanoma it was 14.3%; in the assay on SW-620 colon, 20.9%; in the assay with MCF7 breast it was 18.5%; in the assay on HCT-116 colon, 14.5%. Further, the growth with HCC-2998 colon was 3.73% (active); with KM12 colon, 7.79% (active).
On to `O=C(Nn1c2c(sc1=NC1CC1)C(=O)c1ccccc1C2=O)c1cc2ccc1CCc1ccc(cc1)CC2`, for which the growth was 20.4% in the assay with T-47D breast; 37.2% in the assay with BT-549 breast; -93.2% (active) in the assay on MDA-MB-435 melanoma; 18.3% in the assay with SW-620 colon; 11.5% with MCF7 breast; -9.1% (active) in the assay on HCT-116 colon. For the same compound, the values for the growth with HCC-2998 colon and with KM12 colon were 61.4% and 35.2%, respectively.
Take `Cc1[nH]c(C(=O)Nc2ccc(C(=O)N3CCN(c4cc5c(cc4F)c(=O)c(C(=O)O)cn5C4CC4)CC3)cc2OC(C)C)c(Cl)c1Cl`: the growth is 84% in the assay on T-47D breast; 75.7% in the assay with BT-549 breast; 88.5% in the assay with MDA-MB-435 melanoma; 96.3% with SW-620 colon; 88.8% with MCF7 breast; 38.1% with HCT-116 colon. For the same compound, the growth with HCC-2998 colon was 96.4%; in the assay with KM12 colon, 80.4%.
For `C=CCOC(=O)Nc1cccn([C@H](Cc2ccccc2)C(=O)NCCC(C)C)c1=O`, the growth is 93.8% in the assay on T-47D breast; 132% in the assay with BT-549 breast; 108% in the assay with MDA-MB-435 melanoma; 109% in the assay on SW-620 colon; 92.8% with MCF7 breast; 109% in the assay with HCT-116 colon. Also, the growth in the assay on HCC-2998 colon is 105%; with KM12 colon, 110%.
With `CN(C)CC(C)(C)C(=O)/C=C/c1ccccc1`, the growth with T-47D breast was -30.8% [25 µM] (active); with BT-549 breast, -65% [25 µM] (active); with MDA-MB-435 melanoma, -35.9% [25 µM] (active); in the assay with SW-620 colon, -59.1% [25 µM] (active); in the assay on MCF7 breast it was -13.6% [25 µM] (active); in the assay with HCT-116 colon it was -87.1% [25 µM] (active). The growth with HCC-2998 colon is -75.7% [25 µM] (active); with KM12 colon, -22.8% [25 µM] (active).
For `O=C1NC(=C(Cl)Cl)/C(=N\S(=O)(=O)NCc2ccccc2)N1`, the growth with T-47D breast is 52%; in the assay on BT-549 breast, 97.8%; in the assay on MDA-MB-435 melanoma, 95.8%; in the assay on SW-620 colon, 111%; with MCF7 breast it was 74.4%; in the assay with HCT-116 colon, 94.2%. Moreover, the growth is 127% in the assay on HCC-2998 colon and 62.9% with KM12 colon.
For the compound `COc1cc(OC)c(NC(=O)c2cc3ccccc3cc2O)cc1Cl`, the growth was 78.7% with T-47D breast; -25.9% (active) with BT-549 breast; 22.7% with MDA-MB-435 melanoma; 21.9% in the assay on SW-620 colon; 76.1% in the assay with MCF7 breast; 18.1% in the assay on HCT-116 colon. Also, the growth is 61.9% in the assay on HCC-2998 colon and 18.5% in the assay with KM12 colon.
For the compound `O=C(Cn1cc(CSc2nc3ccccc3o2)nn1)Nc1ccc(F)cc1F`, the growth in the assay with T-47D breast was 116%; with BT-549 breast, 113%; in the assay with MDA-MB-435 melanoma, 114%; in the assay with SW-620 colon, 112%; in the assay with MCF7 breast, 92.5%; in the assay with HCT-116 colon, 109%. Moreover, the growth was 111% in the assay with HCC-2998 colon and 116% with KM12 colon.
Consider `COc1ccc(NC(=O)c2sc3nc(C)c(C(=O)/C=C/c4ccccc4)cc3c2N)cc1`, for which the growth in the assay on T-47D breast was 57.7%; in the assay on BT-549 breast it was 50%; with MDA-MB-435 melanoma, 15.7%; in the assay on SW-620 colon, 2.56% (active); with MCF7 breast, 14.9%; in the assay on HCT-116 colon, 12.3%. For the same compound, the growth in the assay on HCC-2998 colon was 25.2%; with KM12 colon it was 18.7%.
In the case of `CCCOC(=O)Nc1nc2ccc(SCC(C)C)cc2s1`, the growth is 37.8% in the assay with T-47D breast; 52.3% with BT-549 breast; -7.7% (active) with MDA-MB-435 melanoma; 33.8% in the assay with SW-620 colon; 19.7% in the assay with MCF7 breast; 34.6% in the assay with HCT-116 colon. Moreover, the figures for the growth in the assay on HCC-2998 colon and in the assay with KM12 colon were 77.1% and 38.8%, respectively.
Regarding `COC(=O)[C@@H](CCCCNC(=O)[C@]12CCC(C)(C)C[C@@H]1C1=CC[C@@H]3[C@@]4(C)C/C(=C/c5ccco5)C(=O)C(C)(C)[C@@H]4CC[C@@]3(C)[C@]1(C)CC2)NC(=O)[C@]12CCC(C)(C)C[C@@H]1C1=CC[C@@H]3[C@@]4(C)C/C(=C/c5ccco5)C(=O)C(C)(C)[C@@H]4CC[C@@]3(C)[C@]1(C)CC2`, the growth was 94.7% in the assay with T-47D breast; 106% in the assay with BT-549 breast; 93.9% in the assay with MDA-MB-435 melanoma; 112% in the assay on SW-620 colon; 104% in the assay on MCF7 breast; 100% in the assay on HCT-116 colon. For the same compound, the growth in the assay on HCC-2998 colon and in the assay with KM12 colon was 103% throughout.
`COc1ccc(/C=C(\C#N)n2nnc3ccc(Cl)cc32)cc1`: the growth is 51.1% in the assay with T-47D breast; 68% in the assay with BT-549 breast; -22.8% (active) in the assay with MDA-MB-435 melanoma; 11.8% in the assay with SW-620 colon; 18.6% with MCF7 breast; 39% in the assay with HCT-116 colon. Also, the growth was 87.3% with HCC-2998 colon and 39.3% with KM12 colon.
